# Source: the supplement of paper PMC10037445
# Several values for one entry are separate records, joined by “and”; a condition that tells them apart may be missing. Equal entries are not always repeated. The full ranking holds about 2,900 compounds; the median of “IRF Lucia reporter activity, fold change vs agonist alone” is about 0.9, and the highest 2% start at about 2.8. The full list was thinned out, with the highest values kept by preference.
# Tests used:
# RAW-Dual [1] = experiment: IRF Lucia reporter activity, fold change vs agonist alone; cytotoxicity flag (confluency mask): not cytotoxic; higher = enhanced IRF activity
# Procedure, shortened: (§1)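 RAW-Dual macrophages (50,000 cells/well in DMEM, 384-well plates) received 50 nL of library stock by pin tool, then a PRR agonist 1 h later, and were kept at 37 °C, 5% CO2. After 20 hours, supernatant was read for IRF by QuantiLuc luminescence and for NF-κB by QuantiBlue absorbance at 620 nm. Reporter activity is fold change over agonist-alone wells. Cytotoxic wells had IncuCyte confluency below 70% of agonist controls in both mask sets.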
# RAW-Dual [2] = experiment: IRF Lucia reporter activity, fold change vs agonist alone; higher = enhanced IRF activity; settings: agonist: MPLA (TLR4) […]
# Procedure, shortened: as §1
# RAW-Dual [3] = experiment: IRF Lucia reporter activity, fold change vs agonist alone; cytotoxicity flag (confluency mask): cytotoxic (confluency <70% of control); higher = enhanced IRF activity
# Procedure, shortened: as §1
# [4] = agonist: 3'3'-cGAMP (STING) 10 ug/mL
# [5] = library stock concentration (final ~1000-fold dilution): 10 mM, cytotoxicity flag (confluency mask): not cytotoxic
smiles,measurement,setting,value
Cc1cc(C#N)cc(C)c1Oc1nc(Nc2ccc(C#N)cc2)nc(N)c1Br (library stock concentration (final ~1000-fold dilution): 10 mM),IRF Lucia reporter activity,RAW-Dual [1]; [4],1.09
same,IRF Lucia reporter activity,RAW-Dual [1]; agonist: LPS (TLR4) 0.1 ug/mL,2.87
Cc1cc(/C=C/C#N)cc(C)c1Nc1ccnc(Nc2ccc(C#N)cc2)n1,IRF Lucia reporter activity,RAW-Dual [2]; [5],0.64
Cc1cc(C#N)cc(C)c1Oc1nc(Nc2ccc(C#N)cc2)nc(N)c1Br,IRF Lucia reporter activity,RAW-Dual [2]; [5],2.4
Cc1cc(/C=C/C#N)cc(C)c1Nc1ccnc(Nc2ccc(C#N)cc2)n1 (library stock concentration (final ~1000-fold dilution): 10 mM),IRF Lucia reporter activity,RAW-Dual [1]; [4],0.03
same,IRF Lucia reporter activity,RAW-Dual [1]; agonist: LPS (TLR4) 0.1 ug/mL,0.489
Cc1cc(C)c(Nc2ccnc(Nc3ccc(C#N)cc3)n2)c(C)c1,IRF Lucia reporter activity,"RAW-Dual [2]; library stock concentration (final ~1000-fold dilution): 10 mM, cytotoxicity flag (confluency mask): cytotoxic (confluency <70% of control)",1.7
Cc1cc(C)c(Nc2ccnc(Nc3ccc(C#N)cc3)n2)c(C)c1 (library stock concentration (final ~1000-fold dilution): 10 mM),IRF Lucia reporter activity,RAW-Dual [3]; [4],0.691
same,IRF Lucia reporter activity,RAW-Dual [3]; agonist: LPS (TLR4) 0.1 ug/mL,0.81
CC1CNc2c(cccc2S(=O)(=O)NC(CCCNC(=N)N)C(=O)N2CCC(C)CC2C(=O)O)C1 (centres undefined),IRF Lucia reporter activity,RAW-Dual [2]; [5],0.948
CC1CNc2c(cccc2S(=O)(=O)NC(CCCNC(=N)N)C(=O)N2CCC(C)CC2C(=O)O)C1 (centres undefined) (library stock concentration (final ~1000-fold dilution): 10 mM),IRF Lucia reporter activity,RAW-Dual [1]; [4],1.01
same,IRF Lucia reporter activity,RAW-Dual [1]; agonist: LPS (TLR4) 0.1 ug/mL,0.919
O=C(O)c1cc(I)ccc1NC(=O)C(Cc1ccccc1)NCc1ccccc1 (centres undefined) (library stock concentration (final ~1000-fold dilution): 10 mM),IRF Lucia reporter activity,RAW-Dual [1]; [4],1.17
same,IRF Lucia reporter activity,RAW-Dual [1]; agonist: LPS (TLR4) 0.1 ug/mL,1.41
O=C(O)c1cc(I)ccc1NC(=O)C(Cc1ccccc1)NCc1ccccc1 (centres undefined),IRF Lucia reporter activity,RAW-Dual [2]; [5],1.05
Nc1nc2[nH]cc(CCc3ccc(C(=O)NC(CCC(=O)O)C(=O)O)cc3)c2c(=O)[nH]1 (centres undefined),IRF Lucia reporter activity,"RAW-Dual [2]; library stock concentration (final ~1000-fold dilution): 10 mM water, cytotoxicity flag (confluency mask): not cytotoxic",1.12
Nc1nc2[nH]cc(CCc3ccc(C(=O)NC(CCC(=O)O)C(=O)O)cc3)c2c(=O)[nH]1 (centres undefined) (library stock concentration (final ~1000-fold dilution): 10 mM water),IRF Lucia reporter activity,RAW-Dual [1]; [4],1.15 and 0.82
same,IRF Lucia reporter activity,RAW-Dual [1]; agonist: LPS (TLR4) 0.1 ug/mL,0.998 and 0.771
CN1C(=O)NC(Cc2c[nH]c3c(Cl)cccc23)C1=O (centres undefined) (library stock concentration (final ~1000-fold dilution): 10 mM),IRF Lucia reporter activity,RAW-Dual [1]; [4],0.896
same,IRF Lucia reporter activity,RAW-Dual [1]; agonist: LPS (TLR4) 0.1 ug/mL,0.697
CC(C)CC1NC(=O)C(C(C)C)NC(=O)C2CCCN2C(=O)C(CC(=O)O)NC(=O)C(Cc2c[nH]c3ccccc23)NC1=O (centres undefined) (library stock concentration (final ~1000-fold dilution): 10 mM),IRF Lucia reporter activity,RAW-Dual [1]; [4],1.23
same,IRF Lucia reporter activity,RAW-Dual [1]; agonist: LPS (TLR4) 0.1 ug/mL,1.01
CN1C(=O)C(Cc2c[nH]c3ccccc23)NC1=S (centres undefined) (library stock concentration (final ~1000-fold dilution): 10 mM),IRF Lucia reporter activity,RAW-Dual [1]; [4],0.553
same,IRF Lucia reporter activity,RAW-Dual [1]; agonist: LPS (TLR4) 0.1 ug/mL,3.04
